The record followed here is publication PMC7819943, “Rice protein-binding microarrays: a tool to detect cis-acting elements near promoter regions in rice”.

The full ranking holds about 68,000 sequences; the median of “fluorescence intensity (a.u.)” is about 9,100, and the highest 2% start at about 16,000. Many of the other results were omitted from the sample, so the highest values are more common in it than they were.

OsWRKY34, sequence (Q0JBA9 entry or part of it): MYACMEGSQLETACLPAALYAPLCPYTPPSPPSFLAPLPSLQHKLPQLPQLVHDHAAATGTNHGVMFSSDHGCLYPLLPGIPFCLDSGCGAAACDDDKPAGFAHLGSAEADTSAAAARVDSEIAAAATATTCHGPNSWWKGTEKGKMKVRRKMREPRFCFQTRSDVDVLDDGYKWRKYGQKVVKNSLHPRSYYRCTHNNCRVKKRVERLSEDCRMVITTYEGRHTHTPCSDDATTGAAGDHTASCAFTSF

The target in this assay is OsWRKY34 (Oryza sativa, UniProt Q0JBA9 1-250). In words: protein-binding microarray (RPBM); PBS, 2% BSA, 51.3 ng/ul salmon testes DNA, 50 uM zinc acetate, 200 nM TF, 25 C, 1 h; high values mean tight binding. The following applies: protein: recombinant; tags: N-terminal polyhistidine and DsRed monomer fusion (pET32a); label: CyDye5-dUTP incorporated in the synthesized complementary strand; 3' TTTTT single-stranded linker to array surface; dsDNA, one strand shown. The essentials:
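The binding signal is fluorescence intensity per feature, in arbitrary units, read on an Axon 4000B scanner. Polyhistidine- and DsRed-tagged transcription factors (N-terminal fusions) from E. coli BL21-CodonPlus were purified on Ni–NTA and applied at 200 nM for 1 h at 25 °C to a double-stranded, BSA-blocked custom Agilent array in buffer with 50 µM zinc acetate.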
For “CCTGTGCGTGGTCGGGTTAATTTGTCAGTCTGTCACTTACCGGAGTCACCTAGTGCAG”, the binding signal was 10200 fluorescence intensity (a.u.).

For “CATGGGCTAATGTCCTTTTTTTATATATTTTTTTTGCCCTCGGAGTCACCTAGTGCAG”, the binding signal is 8990 fluorescence intensity (a.u.).

Take “TAATTGTCTTCGTCAGGATCTTCTGCTAATTGTTTGATTTCGGAGTCACCTAGTGCAG”: the binding signal was 8680 fluorescence intensity (a.u.).

As for “GGACCTACTTTCGCGATTTTCCCCGGTTGGCCACTACTTTCGGAGTCACCTAGTGCAG”, the binding signal was 18800 fluorescence intensity (a.u.).

For the sequence “GCGGAGGTGGTGGTGGCCTTGGAGGAGGTGGCGGCGGAGGCGGAGTCACCTAGTGCAG”, the binding signal is 14300 fluorescence intensity (a.u.).

Consider “TTCGGTTGGGTGGAGGAAGCGCGGGTGAAAAAGGTGGGGACGGAGTCACCTAGTGCAG”, for which the binding signal was 10600 fluorescence intensity (a.u.).

Turning to “TAGGTGAGGGCGGTGCGCTTGTCGACGGGGTTGAAGGGGACGGAGTCACCTAGTGCAG”, the binding signal is 10700 fluorescence intensity (a.u.).

“TCCACCTTTTCATCAATATAGTCATGCATTAATACAGTCACGGAGTCACCTAGTGCAG”: the binding signal was 8670 fluorescence intensity (a.u.).

Take “GCAGGCGGAGGCGGAGGCGGAGGCGGAGGCGGCGGCGGCGCGGAGTCACCTAGTGCAG”: the binding signal is 8950 fluorescence intensity (a.u.).

As to “GCCCTACTCTACCCCTAGCCCTCCGCGCGGCTGCCGTCGACGGAGTCACCTAGTGCAG”, the binding signal was 8970 fluorescence intensity (a.u.).

For “CTACCGCATCCCCTCCCTCTCTCGGCGAGCCGAATCCATGCGGAGTCACCTAGTGCAG”, the binding signal is 8270 fluorescence intensity (a.u.).

For “GGAGGGCGGTGGCGAGGGCGGCGGTGGCGCGGATGCTGGACGGAGTCACCTAGTGCAG”, the binding signal was 8960 fluorescence intensity (a.u.).

In the case of “TTCTTTCTTTTTTGGCGGGGACTACTCTTTACTTGAACCTCGGAGTCACCTAGTGCAG”, the binding signal was 12400 fluorescence intensity (a.u.).

For the sequence “CTTCTTCTTCTTCTTCTTCTTGGTCCGGAGAGAGTAGAGACGGAGTCACCTAGTGCAG”, the binding signal is 8090 fluorescence intensity (a.u.).

For the sequence “ACTTTCCTACACACAAACTTTCAACTTTTTCATCACATCGCGGAGTCACCTAGTGCAG”, the binding signal was 8900 fluorescence intensity (a.u.).

Turning to “CAATGGAGGGGTGTTTTTTTTTCTATTTTTCTAAATAATTCGGAGTCACCTAGTGCAG”, the binding signal is 14800 fluorescence intensity (a.u.).

With “GAGGGGAGGGAGAGGTCGGAGATGGTTACCGGTGGGGAAGCGGAGTCACCTAGTGCAG”, the binding signal was 12300 fluorescence intensity (a.u.).

For the sequence “GTCCGCATCGAGCCGCAGATCTTTCTCACCGCCACCGATGCGGAGTCACCTAGTGCAG”, the binding signal was 8140 fluorescence intensity (a.u.).

Take “CTCTGTTGGTTTCTTGCGGTTTTGATTATTTGTTTGTGGTCGGAGTCACCTAGTGCAG”: the binding signal is 11900 fluorescence intensity (a.u.).

Take “TGATTTGCGCGAGGGTTTGGTTTGGTTTGGTTTGAGTCGACGGAGTCACCTAGTGCAG”: the binding signal is 19200 fluorescence intensity (a.u.).

Take “ACCTTTCCTTTCATCTCTTCCGCTGGTTTTGTGGGATATTCGGAGTCACCTAGTGCAG”: the binding signal was 12800 fluorescence intensity (a.u.).

Turning to “GGACATTTGGAACTGATTACTCCTACTACTCTAGTGAAAACGGAGTCACCTAGTGCAG”, the binding signal was 8400 fluorescence intensity (a.u.).

As to “CATTGATTTTTTTTCTGTTTTCATGATCAATTTTTTTTCTCGGAGTCACCTAGTGCAG”, the binding signal is 11100 fluorescence intensity (a.u.).

In the case of “ATTATTAATAAAACTCATTCTATAACTCTGGACTAATTCGCGGAGTCACCTAGTGCAG”, the binding signal is 8200 fluorescence intensity (a.u.).

For the sequence “TCTTGTGCAGGGGTTGATTTTTCAGTGTATAGGGGTATGACGGAGTCACCTAGTGCAG”, the binding signal is 16800 fluorescence intensity (a.u.).

Take “TTTCTTAGCTATGTCCTAATTTATTACTGTGCATGTTTCTCGGAGTCACCTAGTGCAG”: the binding signal is 10900 fluorescence intensity (a.u.).

For “AGCTGGTCATATTCTATGTTGATTATCTTCATGGTATGAACGGAGTCACCTAGTGCAG”, the binding signal is 9730 fluorescence intensity (a.u.).

As to “GACCGCCGCCGCTTGAGCTGACCTGACCCCGAGCCGAGCCCGGAGTCACCTAGTGCAG”, the binding signal is 8250 fluorescence intensity (a.u.).

“CCTCTATTTCATATTATACGTCGTTGACTTTTTTCTTAGTCGGAGTCACCTAGTGCAG”: the binding signal is 17400 fluorescence intensity (a.u.).

On to “ATTTTCATTTGGTTGGTGTGGTTATCTCTTTTTTCATTTACGGAGTCACCTAGTGCAG”, for which the binding signal is 20700 fluorescence intensity (a.u.).

With “GCCTCTCGTGGGCCGTCGCCGCCCACCCGCCCGGACACGTCGGAGTCACCTAGTGCAG”, the binding signal is 8380 fluorescence intensity (a.u.).

In the case of “AAAAAGTCAACGGCGTCAAACATATTGAAACGGAGGGAGTCGGAGTCACCTAGTGCAG”, the binding signal was 8240 fluorescence intensity (a.u.).

Turning to “GTGGGATTAGGATTGGAAAATGAATGAAGGGTTAGAATTACGGAGTCACCTAGTGCAG”, the binding signal was 8560 fluorescence intensity (a.u.).

As to “TGTGGATGGCGTGGATAAGTTGACAGTTGAAAATACAAAACGGAGTCACCTAGTGCAG”, the binding signal is 9130 fluorescence intensity (a.u.).

As for “TGGTGGTGGTGGTGGCTGTAGTGTGGAGGTGGTGGGGAGTCGGAGTCACCTAGTGCAG”, the binding signal is 16700 fluorescence intensity (a.u.).

On to “TAGCTAGCTCTTGTACAGGTTTCCTCACCTGCTGTATCGACGGAGTCACCTAGTGCAG”, for which the binding signal is 8060 fluorescence intensity (a.u.).

In the case of “GATGTTGTTTCCTTTCTTTGGTGGTTTGGTTTGGTTGGGTCGGAGTCACCTAGTGCAG”, the binding signal was 29300 fluorescence intensity (a.u.).

On to “GCTGCCCGCTCTAATCTGTTTTGTCTCCATCTGCTATGATCGGAGTCACCTAGTGCAG”, for which the binding signal was 8950 fluorescence intensity (a.u.).

As for “GATCGTGGGAGGGAGGATTGGCCGGTTGTACTACAGTTGACGGAGTCACCTAGTGCAG”, the binding signal is 8660 fluorescence intensity (a.u.).

Regarding “CATGTCACTATACTATTATATCCTATTATATCCTATAATACGGAGTCACCTAGTGCAG”, the binding signal is 8100 fluorescence intensity (a.u.).

As to “CCTTGTACCTCTGTCCAGATTCATTGTACTAAGATATGTCCGGAGTCACCTAGTGCAG”, the binding signal was 8540 fluorescence intensity (a.u.).

For “ATGTGTGGATTTATAAGGGTGAGTATATGTGTTTCGGGAACGGAGTCACCTAGTGCAG”, the binding signal is 8140 fluorescence intensity (a.u.).

On to “CAGTATCTTACTTCTCAGCTGCTCAATCATCAGCTGCCACCGGAGTCACCTAGTGCAG”, for which the binding signal was 9310 fluorescence intensity (a.u.).

Take “GTCTCTTCTCTTCTCTCGTGCAAGGCCGGCAGTGTACCGTCGGAGTCACCTAGTGCAG”: the binding signal is 9270 fluorescence intensity (a.u.).

For the sequence “CCCGACCAAACACTACGAACTCTTCTACCTTCTTTGTTTCCGGAGTCACCTAGTGCAG”, the binding signal is 12600 fluorescence intensity (a.u.).

“AGACGTATTCCTGTATCCGCCTATCCGTATCTTGGTATCACGGAGTCACCTAGTGCAG”: the binding signal was 8300 fluorescence intensity (a.u.).

As for “CAACGTTGACCCGGGTTGACCCACGGTTCTTCAACAAATGCGGAGTCACCTAGTGCAG”, the binding signal is 20700 fluorescence intensity (a.u.).
